CHO-K1 Ca antag: counter-screen for M1 antagonists: effect in parental CHO-K1 cells; 360,000 tested, 0.6% active; inhibition, % at 3 µM; ATP-induced calcium, Fluo-8 fluorescence; AID 602250;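 active = inhibition above a per-plate cutoff, the plate's mean sample inhibition plus 3 SD, cut at about 24% in these data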;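 also: 0% = DMSO plus EC80 ATP and 100% = DMSO alone without ATP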
CHRM4 agonist: human M4 muscarinic receptor agonists, primary screen, CHO-K1 cells, Fluo-8 calcium fluorescence; Muscarinic acetylcholine receptor M4 (Homo sapiens), P08173; CHO-K1 hM4/Gqi5; vehicle 0%, full acetylcholine response 100%; activation, % at 3 µM; 360,000 tested, 0.14% active;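 active = activation above the run mean over all test wells plus 3 SD, cut at about 32% in these data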;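 also: peak over basal fluorescence ratio per well then scaled between controls; 0% = DMSO wells and 100% = acetylcholine at EC100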
Target sequence (P08173 whole entry, looked up): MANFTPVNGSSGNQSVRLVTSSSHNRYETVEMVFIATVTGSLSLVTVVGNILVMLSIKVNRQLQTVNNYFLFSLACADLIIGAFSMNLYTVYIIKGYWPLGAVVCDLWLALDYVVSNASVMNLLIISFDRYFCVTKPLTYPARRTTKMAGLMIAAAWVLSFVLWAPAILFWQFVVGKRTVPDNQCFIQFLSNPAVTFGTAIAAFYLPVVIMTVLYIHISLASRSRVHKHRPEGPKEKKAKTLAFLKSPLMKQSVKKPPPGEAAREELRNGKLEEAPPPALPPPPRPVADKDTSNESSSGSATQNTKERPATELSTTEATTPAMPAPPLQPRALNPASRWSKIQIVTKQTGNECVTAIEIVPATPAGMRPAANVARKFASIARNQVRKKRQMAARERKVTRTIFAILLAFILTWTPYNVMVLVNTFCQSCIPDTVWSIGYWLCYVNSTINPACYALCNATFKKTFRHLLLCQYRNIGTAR
M1 ag parental: counter-screen for M1 agonists: effect in parental CHO-K1 cells; activation, % at 3 µM; Fluo-8 calcium fluorescence; scaled to maximal ATP response, vehicle zero; AID 602248, 2012; 360,000 tested, 0.48% active; in the data active = activation above about 15%;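 also: untransfected CHO-K1 host cells lacking M1 receptor as counterscreen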
M4 antag: human M4 muscarinic receptor antagonists, primary screen, CHO cells, Fluo-8 calcium fluorescence; Muscarinic acetylcholine receptor M4 (Homo sapiens), P08173; CHO-hM4 cells, ACh EC80; inhibition, % at 3 µM; 360,000 tested, 0.73% active; AID 624125, 2012;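 active = inhibition above its plate's cutoff, the mean inhibition of sample wells plus 3 SD, cut at about 27% in these data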;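 also: 0% = acetylcholine EC80 with DMSO and 100% = DMSO without agonist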
M4 PAM: human M4 muscarinic receptor positive allosteric modulators, primary screen, CHO-K1 cells, Fluo-8 calcium fluorescence | activation, % at 3 µM | 360,000 tested, 0.4% active | CHO-K1 hM4/Gqi5, ACh EC20; 0% = ACh EC20, 100% = maximal ACh | Muscarinic acetylcholine receptor M4 (Homo sapiens), P08173 | AID 624126, 2012;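 active = activation above its plate's cutoff, the mean activation of sample wells plus 3 SD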
M1 PAM parental: nonselective calcium activators in parental CHO-K1 cells, primary screen, counter-screen for M1 PAM project, cell-based, Fluo-8 calcium fluorescence, full deck, 1536-well | ATP EC20; 0% at ATP EC20, 100% at ATP max | activation, % at 3 µM | 360,000 tested, 0.02% active | AID 602247, 2012;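 active = activation above the run cutoff, the mean activation of all test compounds plus 3 SD, cut at about 40% in these data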;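 also: peak over basal fluorescence ratio in a 140 s read after ATP addition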
Numbers without * were called inactive; . = no result shown. An excerpt weighted towards active compounds, which were near 2% of everything screened.

SMILES	CHO-K1 Ca antag	CHRM4 agonist	M1 ag parental	M4 antag	M4 PAM	M1 PAM parental
CCCCCCCCCCn1ccc(=N)cc1	7	1	0	38*	-14	2
Cc1ccc(Oc2ccc(OCC(=O)NC(C)C(=O)O)cc2)cc1 (stereo not drawn)	-15	2	0	-4	5	8
CN(C1CCCCC1)S(=O)(=O)c1cn(C)c(=O)n(C)c1=O	0	0	0	9	-2	2
CC(C)C(=O)Nc1ccc(C(=O)N/N=C/C2CC3C=CC2C3)cc1 (stereo not drawn)	22	2	0	-5	2	-10
O=C(c1ccc(Cl)cc1)C1CCCN(Cc2cnn(-c3ccccc3)c2)C1 (stereo not drawn)	-13	10	4	-7	-13	18
CC1CCCN1CC#CC(O)(c1ccccc1)c1ccccc1 (stereo not drawn)	-6	0	0	97*	-17	6
COc1cccc(NC(=O)c2nc3nc(C)cc(C(F)F)n3n2)c1	-8	1	0	-21	8	20
COc1cccc(C2CC(C(F)(F)F)n3ncc(C(=O)Nc4c(C)n(C)n(-c5ccccc5)c4=O)c3N2)c1 (stereo not drawn)	-13	0	1	-6	3	16
CC(C)OCCCNC(=O)C(=O)NCCCOC(C)C	1	0	0	-5	8	-6
COc1cccc(CNC(=O)CCC2CCCN(c3cc(C)nc(N4CCCC4)n3)C2)c1 (stereo not drawn)	3	0	-1	28*	-23	7
COc1cc(-c2ccc(N3C(c4ccsc4)=Cc4ccc(F)cc4C3c3c[nH]c4ccc(C#N)cc34)cc2)cc(OC)c1OC (stereo not drawn)	-8	1	1	-2	5	12
COc1cccc(NC(=S)NC(=O)c2cccnc2)c1	-6	0	3	12	-1	22
Cc1ccccc1S(=O)(=O)NCC[C@@H]1CC[C@@H](NC(=O)C2CCCC2)[C@@H](CO)O1	.	2	.	5	-4	.
O=C(NC1CCCCCC1)c1ccc(N2CCCC2=O)cc1	-7	1	1	0	-6	0
COc1ccc(-n2ccnc2CN2CCN(C3CCCC3)C(CCO)C2)cc1 (stereo not drawn)	-2	0	0	0	-5	-1
Cc1cccc(C(=O)NC(=S)NNC(=O)Cc2ccccc2)c1	16	2	1	-4	0	-14
COc1cc2[nH]c3c(N4CCN(c5ccc(Cl)cc5)CC4)ncnc3c2cc1OC	2	2	1	3	-13	3
Brc1cccc(OCCCCN2CCCCC2)c1	-7	3	1	53*	-39	20
Cc1ccc(/C=N/N2CCN(Cc3ccc(Cl)cc3)CC2)o1	-2	5	1	31*	-2	17
COc1cc(/C=C2\SC(=S)N(NC(=O)c3cccc(O)c3)C2=O)ccc1O	13	36*	14	12	-14	-34
CCOc1ccc(CCNC(=O)CCc2nnc3ccc(N4CCCCC4)nn23)cc1OCC	6	0	0	32*	-10	14
O=C(COc1cccnc1[N+](=O)[O-])c1c[nH]c2ccccc12	-6	4	1	34*	14	-10
COC(=O)C1=C(C)NC2=C(C(=O)CCC2)C1c1cn(Cc2ccc(Br)cc2)nc1-c1ccccc1 (stereo not drawn)	8	4	0	-8	-6	-1
C#Cc1cccc(Nc2nc(NCc3ccccc3)nc3ccsc23)c1	4	11	7	27*	-11	4
O=C(Cn1cnc2c(nnn2Cc2ccccc2)c1=O)c1ccccc1	-11	5	2	-22	18*	16
SMILES	CHO-K1 Ca antag	CHRM4 agonist	M1 ag parental	M4 antag	M4 PAM	M1 PAM parental
Cc1cnc(NC(=O)NCC2CCCC(CNC(=O)Nc3ncc(C)s3)C2)s1 (stereo not drawn)	-17	20	1	9	48*	8
Cc1ccc(S(=O)(=O)N2CC3C(=O)CC(c4ccccc4)N(S(=O)(=O)c4ccc(C)cc4)C3CC2c2cccc(Cl)c2)cc1 (stereo not drawn)	.	3	.	-8	7	.
COc1ccc(NC(=O)CCN2CCN(S(=O)(=O)c3ccc(Br)cc3)CC2)cc1	-16	6	2	-2	-1	11
Cc1ccnc(NC(=O)CNC(=O)c2ccc3c(c2)OCO3)c1	4	1	0	-2	19	-20
Cc1cccc(C)c1NC(=O)CNC(=O)CNC(=O)c1ccc2c(c1)OCO2	-6	0	0	-11	23*	-19
NCCCCCc1nnc(SCc2ccc(Cl)cc2Cl)o1	16	9	1	50*	-23	13
COc1ccc(C(C)=O)cc1COC(=O)CSCC(=O)Nc1ccc(C)cc1	8	1	1	26*	-4	-12
O=C(Nc1ccccc1)c1ccccc1OCC(O)CN1C(=O)c2ccccc2S1(=O)=O (stereo not drawn)	11	19	4	32*	-20	3
Cc1ccc(NC(=O)CSC2=C(C#N)C(c3ccco3)CC(=O)N2)cc1 (stereo not drawn)	19	4	1	11	-3	2
Cc1cc(C)cc(NC(=O)Nc2ccc3c(c2)N(C)C(=O)CS3)c1	21	25	13	-3	-12	-2
CN(C)c1ccc(-c2csc(C(O)c3cccc(Cl)c3)n2)cc1 (stereo not drawn)	22	47*	6	17	-13	-7
CC(C)CNC(=O)c1ccc(C2SCC(=O)N2Cc2ccccc2)cc1 (stereo not drawn)	0	1	1	47*	-25	6
Cc1nc2ccc(NC(=S)NC3CC3)cc2nc1C	27*	0	0	8	-1	-15
CC(=O)N1CCc2cc(S(=O)(=O)NC3CCCc4ccccc43)ccc21 (stereo not drawn)	34*	16	5	13	-8	-8
C[C@@H]1CN([C@H](C)CO)C(=O)c2cc(Br)cnc2O[C@H]1CN(C)Cc1ccccc1	1	1	1	8	-10	9
CCCCN(C(=O)c1c(CC)noc1C)c1c(N)n(CC(C)C)c(=O)[nH]c1=O	-28	0	0	-21	11	10
CC1CCC(=O)N(CCSc2ccccc2)CC1 (stereo not drawn)	-3	1	2	-6	6	6
O=C(C1CCN(Cc2cn[nH]c2-c2ccc(F)cc2F)CC1)N1CCOCC1	2	1	0	1	-6	-1
Cc1cccc(/C=N/NC(=O)c2ccc(Br)cc2)c1	7	0	17*	8	-1	15

Source: PubChem BioAssay
